# An excerpt weighted towards active compounds, which were near 2.2% of everything screened.
# aSyn yeast inh = inhibitors of alpha-synuclein toxicity in yeast | Potency, µM (series often up to 46.1 µM), inactives show at the highest dose growth rescue (activation), hits mostly activators | Yeast expressing alpha-synuclein, growth rescue, BacTiter-Glo, 24 h | AID 652106 | 370,000 compounds, 0.14% hits; further: % of control where 0% means no effect; nearly all actives have a fitted effect of over 65% in size
#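 Readout is rescue of growth in alpha-synuclein-expressing yeast, so inhibitors of toxicity appear as activators. Growth after 24 hr at 30 deg C in galactose medium is quantified by luminescence.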
# TDP43 rescue = rescues yeast growth from TDP-43 toxicity | Potency, µM (doses to about 46.1 µM), without a hit: top-dose growth rescue (activation), hits mostly activators | TDP-43 expressing yeast growth rescue, BacTiter-Glo, 24 h | 410,000 compounds, 1.8% hits; further: % of control where 0% means no effect; nearly all actives have a fitted effect of over 50% in size
#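 Readout is BacTiter-Glo luminescence of cell growth, so inhibitors register as activators. TDP-43-expressing yeast at OD600=0.02 in galactose medium, after raffinose pregrowth to mid-log, were incubated with compound for 24 hr at 30 deg C.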
# Abeta rescue = compounds reversing amyloid beta toxicity in yeast | yeast expressing A-beta42, growth rescue, OD600, 48 h; response scale: 0% DMSO, 100% iron-clioquinol control | Potency, µM (highest dose often 46.1 µM), hits mostly activators | 410,000 compounds, 0.063% hits | AID 1347071; further: nearly all actives have a fitted effect of over 55% in size
#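 Yeast A-beta toxicity model in growth medium with pinned compounds, 48 h at 30 C; growth read as absorbance at 600 nm. Normalized to FeCl3/clioquinol equimolar mix (positive) and DMSO (negative).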
# FUS suppressor = rescues growth of FUS-expressing yeast; S. cerevisiae FUS-expressing, growth rescue, OD600, 24 h; Potency, µM (top dose mostly 76.6 µM), usual class: activators; 390,000 compounds, 0.24% hits;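 further: plate controls were DMSO vehicle for no effect and reference control for full effect; nearly all actives have a fitted effect of over 55% in size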
#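 Compound concentration series was pinned onto galactose-induced FUS-expressing yeast seeded at OD 0.005. Plates sat 24hr at 30C; absorbance at 600 nm gave growth. DMSO served as background control.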
# Mito fusion act = mitochondrial division inhibition or fusion activation; S. cerevisiae fusion-defective mutant growth rescue, CellTiterGlo 48 h; Potency, µM (series often up to 46.1 µM), without a hit: at the top dose growth rescue (activation), hits mostly activators; 320,000 compounds, 0.23% hits; further: % of control where 0% means no effect; nearly all actives have a fitted effect of over 45% in size
#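 Compounds are tested for their ability to restore growth of mitochondrial fusion-defective yeast strains at non-permissive 37C in YPEG medium over 48 hours. Viability is quantified by luciferase luminescence.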
# Numbers without * were called inactive; i = inactive; ? = inconclusive; nt = not tested or not shown; [ ] = another dose, or the depositor's remark. The call rests on the fitted dose curve; in most records, active means well fitted curve in the direction sought with a large enough effect; inconclusive means small, poorly fitted or top-dose-only effect, or another doubt; inactive means no such curve, though single readings can be large; an effect the other way counts as inactive or inconclusive. Potency means the concentration at half of the fitted maximal effect.
SMILES,aSyn yeast inh,TDP43 rescue,Abeta rescue,FUS suppressor,Mito fusion act
COc1cc(NC(=O)c2cc(-c3cccc(OC)c3)n[nH]2)cc(OC)c1,nt,?,i,i,nt
O=S1(=O)C=CCN1Cc1cn(Cc2ccc(C(F)(F)F)cc2)nn1,nt,nt,nt,i,nt
CCC(C)NC(=O)CCC(=O)N1Cc2ccccc2Oc2ncccc21 (stereo unspecified),nt,18%[9.22 µM],i,i,nt
CCCCn1nc(NS(=O)(=O)c2cccc3nonc23)c2cc3cccc(C)c3nc21,8%,12%,i,i,11µM*
O=C(CCNS(=O)(=O)c1ccc(Br)s1)N1CCN(c2ccccc2)CC1,?,18µM*,i,i,16%
Cc1nc(Oc2ccccc2)c2ccsc2n1,6%,13µM*,i,i,3%
CC1CCCC(NC(=O)c2cccc(S(=O)(=O)NCc3ccccc3)c2)C1C (stereo unspecified),7%,35µM*,i,i,29%
O=[N+]([O-])c1ccc(O)c(NC(=S)Nc2ccccc2)c1,-10%,13µM*,i,i,-1%
Cc1ccc(-c2nc3sc(CCNC(=O)c4ccco4)c(C)n3n2)cc1,nt,20µM*,i,i,nt
O=C(COC(=O)c1ccccc1Oc1ccccc1)Nc1ccc(Br)cc1,-14%,nt,nt,nt,nt
CS(=O)(=O)c1ccc(OC[C@@H](O)CN2CCC(C(O)(c3ccccc3)c3ccccc3)CC2)cc1,nt,nt,nt,i,nt
COc1ccc(N2CCN(C(=O)Cn3nc(Cc4cccnc4)c4ccccc4c3=O)CC2)cc1,nt,-23%,i,i,nt
COc1ccc(CNC(=O)C(c2ccc(C)cc2)N(Cc2cccs2)C(=O)c2ccc3c(c2)OCCO3)cc1 (stereo unspecified),-6%,-23%,i,5µM*,3%
O=C(Nc1ccccc1Oc1ccccc1)c1ccc(Br)o1,1%,4%,i,i,?
Cc1cc(C)cc(C(=O)NCC(=O)N2CCN(c3cccc(Cl)c3)CC2)c1,2%,13µM*,i,i,4%
CCCn1c(NC(=O)c2cccc(S(=O)(=O)N3CCCC3)c2)nc2ccccc21,1%,22µM*,i,?,17%
O=C(Nc1ccccc1C(=O)Nc1ccc(Cl)cc1)c1cccnc1,-3%,14µM*,i,i,7%
CCN(CC)c1ccc(NC(=O)c2cc(C)nc3c2c(C)nn3-c2ccc(C)cc2)c(C)c1,nt,-6%,i,i,nt
COc1cccc2nccc(/C=C/c3ccc(N(C)C)cc3)c12,-14%,nt,nt,nt,nt
C=Cc1ccc(CC2(C)C(=O)Nc3ccc(Cl)cc32)cc1 (stereo unspecified),?,0%,?,i,nt
Cc1c(CCNC(=O)c2ccc(Br)o2)sc2nc(-c3ccc(F)cc3)nn12,nt,11%,i,i,nt
O=C(N/N=C/c1cn(CCOc2ccccc2)c2ccccc12)c1ccncc1,-4%,-23%,i,i,9%
CCc1ccccc1NC(=O)Cn1cc2c(n1)CCC(C)C2 (stereo unspecified),nt,3%[9.22 µM],i,i,nt
COCCOc1ccc(C(F)(F)F)cc1NC(=O)c1ccccc1,0%,?,i,i,13%
Cc1ccc[n+](CC(=O)Nc2cccc([N+](=O)[O-])c2)c1,1%,-1%,i,i,0%
SMILES,aSyn yeast inh,TDP43 rescue,Abeta rescue,FUS suppressor,Mito fusion act
Cc1ccc(S(=O)(=O)N2CCN(C(=O)CCOc3cc(C)ccc3C)CC2)cc1,10%,35µM*,i,i,6%
COc1ccccc1C(=O)Nc1ccc(Br)c2cccnc12,8%,14%,i,i,2%
CCOc1cccc(NC(=O)C2CC(=O)N(C)C(=Nc3ccc(OC)cc3)S2)c1 (stereo unspecified),5%,22%,i,i,nt
CCOc1ccc(NC(=O)CN2CCN(c3ccc(Cl)cc3)CC2)cc1,nt,11%,i,i,nt
CCOc1ccc(C(=O)Nc2cccc(C)n2)cc1,-13%,-7%,i,i,-3%
C#CCOCCOCCOCCNc1nc(N2CCN(C(=O)CCCCCCCCCCNC(=O)Cn3cc(C[C@@H](C)O)nn3)CC2)nc(N2CCN(C(=O)CCCCCCCCCCNC(=O)[C@@H](CCSC)n3cc(CCO)nn3)CC2)n1,-1%,8%,i,4µM*,-4%
O=c1c(Cl)c(Cl)cnn1Cc1ccc(F)cc1,1%,20µM*,i,i,-5%
Cc1cc(=O)[nH]c(SCC(=O)NCc2ccc3c(c2)OCO3)n1,-7%,-21%,i,i,-5%
COc1cc(OC)c(C(=O)OCN2C(=O)c3ccccc3C2=O)cc1OC,-8%,-1%,i,i,0%
COCCCCOc1cc2nc(N3CCCN(C)CC3)nc(NC3CCN(C)CC3)c2cc1OC,-7%,nt,nt,nt,nt
CC1CCN(c2nn3c(=O)c(C(=O)NCCc4ccccc4)cnc3s2)CC1,nt,13µM*,i,i,nt
COc1ccccc1N1CCN(C(=O)COc2ccc(Cl)cc2Br)CC1,28µM*,14µM*,i,i,6%
Cc1ccccc1Cn1ccc(-c2ccc3c(c2)OCO3)n1,-8%,18µM*,i,i,-3%
CCNC(=O)OCCN1C(=O)CCC12CCC(c1ccc(Cl)cc1)CC2 (stereo unspecified),nt,nt,nt,i,nt
Cc1cc(C)c(NC(=O)CCn2c(=O)c3cccn3c3cccnc32)c(C)c1,nt,18%,i,i,nt
CCc1ccccc1NC(=O)/C(C#N)=C/c1ccc(Sc2ccccc2)o1,2%,-3%,i,i,11µM*
COc1cnc(-c2ccccn2)nc1Sc1ccc(Cl)cc1,-6%,14µM*,?,i,-8%
CC(C)(N[C@@H](Cc1c[nH]c2ccccc12)C(=O)NCC(c1ccccc1)c1ccccc1)C(=O)NC1CCCCC1,nt,nt,nt,14µM*,nt
CCCCCc1cc(O)c2c(C)cc(=O)oc2c1,-9%,3.2µM*,i,i,14%
O=c1ccc(/C=C/c2ccccc2)nn1Cc1ccccc1,9%,20µM*,i,i,6%
O=C(CCCC(=O)OCC(Cl)=C(Cl)Cl)Nc1cccc2ccccc12,-5%,20%,i,i,8%
O=C(COc1ccc2c(c1)CCC2)NCc1cccc(Cl)c1,0%,20µM*,i,i,-1%
Cc1cc2nc(-c3ccco3)c(Cc3cccc(Cl)c3)n2c(C)c1Br,2%,13µM*,i,i,nt
C/C(=N\OC(=O)Nc1ccc(Cl)cc1)c1ccc(F)c(F)c1,-34%,?,i,i,-15%
CCCCOc1ccc(C(=O)NCc2nnnn2-c2ccc(C)c(C)c2)cc1,nt,20µM*,i,i,nt
COc1cccc(C(=O)Nc2nc(-c3ccccc3)c(-c3ccccc3)o2)c1,?,20µM*,16µM*,i,24%
CC(C)Oc1ccc(-c2nc(-c3cccnc3)no2)cc1,3%,nt,nt,nt,nt
CCCCNc1c(-c2ccc(SC(C)CC)cc2)nc2cnccn12 (stereo unspecified),-71%,-93%,i,10µM*,nt
CC1CC(C)CN(C(=O)c2cc3cc(Br)cc(Br)c3o2)C1 (stereo unspecified),-8%,32µM*,i,i,11%

# Bioassay records as filed in PubChem.
